# For some assays here: Entries with a potency or affinity are not part of this list.
# Columns and labels:
# Set-up in all cases: scale not given: direction of the effect not stated beside the values
# [1] = molecular target: Protein translocase subunit SecA (Escherichia coli (strain K12)) (UniProt P10408); test: Assay to Identify E. coli SecA ATPase Inhibitors; assay type: functional; settings: 30 µM
# [2] = molecular target: T1, Ubiquitin-activating enzyme e1, putative (Leishmania donovani (strain BPK282A1)) (UniProt E9BSI1); test: Leishmania donovani Ubiquitin Activating Enzyme (LdE1); assay type: functional; settings: 30 µM
# T1 sequence (whole entry): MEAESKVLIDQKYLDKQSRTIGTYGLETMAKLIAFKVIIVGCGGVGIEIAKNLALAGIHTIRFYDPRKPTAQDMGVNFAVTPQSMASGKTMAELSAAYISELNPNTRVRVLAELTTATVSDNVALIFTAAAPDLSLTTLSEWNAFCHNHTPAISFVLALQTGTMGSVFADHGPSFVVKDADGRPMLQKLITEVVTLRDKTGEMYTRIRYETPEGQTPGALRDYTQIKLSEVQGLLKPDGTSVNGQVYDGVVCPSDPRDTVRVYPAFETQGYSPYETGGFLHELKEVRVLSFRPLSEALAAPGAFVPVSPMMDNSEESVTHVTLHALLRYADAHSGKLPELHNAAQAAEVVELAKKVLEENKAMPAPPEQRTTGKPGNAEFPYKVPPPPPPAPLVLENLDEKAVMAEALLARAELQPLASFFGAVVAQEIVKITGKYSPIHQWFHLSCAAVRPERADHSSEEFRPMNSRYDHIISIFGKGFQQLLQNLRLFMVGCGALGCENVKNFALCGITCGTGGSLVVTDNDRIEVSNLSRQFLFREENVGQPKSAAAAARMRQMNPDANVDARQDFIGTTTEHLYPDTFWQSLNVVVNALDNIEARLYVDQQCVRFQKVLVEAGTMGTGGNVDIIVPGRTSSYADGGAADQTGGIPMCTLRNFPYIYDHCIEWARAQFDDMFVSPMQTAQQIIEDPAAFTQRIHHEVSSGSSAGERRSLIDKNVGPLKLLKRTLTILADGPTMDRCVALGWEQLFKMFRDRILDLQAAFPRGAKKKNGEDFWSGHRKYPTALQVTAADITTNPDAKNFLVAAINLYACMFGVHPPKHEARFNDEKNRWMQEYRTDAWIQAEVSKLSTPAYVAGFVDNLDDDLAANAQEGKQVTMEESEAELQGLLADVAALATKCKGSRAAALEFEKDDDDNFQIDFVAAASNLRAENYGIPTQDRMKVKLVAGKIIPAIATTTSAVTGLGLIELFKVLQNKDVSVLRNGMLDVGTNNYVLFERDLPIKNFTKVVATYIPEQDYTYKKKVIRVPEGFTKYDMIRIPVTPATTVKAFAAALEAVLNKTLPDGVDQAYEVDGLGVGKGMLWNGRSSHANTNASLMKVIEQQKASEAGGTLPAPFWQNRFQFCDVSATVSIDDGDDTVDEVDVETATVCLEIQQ
# [3] = molecular target: AMP-activated protein kinase, AMPK (Homo sapiens) (UniProt P54646+O43741+P54619+Q9UGJ0+Q9Y478+Q13131+Q9UGI9); test: AMP-dependent Kinase enzyme assay. An in vitro enzyme assay that detects ADP turnover that is directly proportional to AMPK activity. This uses naive AMPK that is activated during the assay with MK-8722; assay type: functional; settings: 30 µM
# [4] = molecular target: Sialic acid-binding Ig-like lectin 9 (Homo sapiens) (UniProt Q9Y336); test: Hs-Siglec9 ALPHAscreen SOP 20170721; settings: 10 µM
# Chain of Sialic acid-binding Ig-like lectin 9 (Homo sapiens) (Q9Y336 whole entry): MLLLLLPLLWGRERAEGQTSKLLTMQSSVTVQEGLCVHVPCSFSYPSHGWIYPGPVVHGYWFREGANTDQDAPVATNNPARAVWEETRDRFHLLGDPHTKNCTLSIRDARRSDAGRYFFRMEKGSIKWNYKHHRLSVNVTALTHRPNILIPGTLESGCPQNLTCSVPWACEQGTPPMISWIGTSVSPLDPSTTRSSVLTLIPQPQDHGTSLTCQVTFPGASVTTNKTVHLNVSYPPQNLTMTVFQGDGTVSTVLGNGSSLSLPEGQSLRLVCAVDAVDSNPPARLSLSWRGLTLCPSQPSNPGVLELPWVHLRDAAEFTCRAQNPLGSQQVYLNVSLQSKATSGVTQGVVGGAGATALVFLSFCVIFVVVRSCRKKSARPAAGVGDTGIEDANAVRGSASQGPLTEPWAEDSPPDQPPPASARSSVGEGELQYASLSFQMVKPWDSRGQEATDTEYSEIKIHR
# Trypanosoma cruzi = test: Trypanosoma cruzi phosphomannomutase and mannose-1-phosphate guanylyltransferase assay; assay type: functional; settings: 10 µM
# [5] = molecular target: T2, Arginase-2, mitochondrial (Homo sapiens) (UniProt P78540); test: in vitro enzyme assay to detect the production of urea directly proportional to the activity of Arginase II; assay type: functional; settings: 33.3 µM; also: in the data most compounds retested in dose-response had high values
# T2 sequence (whole entry): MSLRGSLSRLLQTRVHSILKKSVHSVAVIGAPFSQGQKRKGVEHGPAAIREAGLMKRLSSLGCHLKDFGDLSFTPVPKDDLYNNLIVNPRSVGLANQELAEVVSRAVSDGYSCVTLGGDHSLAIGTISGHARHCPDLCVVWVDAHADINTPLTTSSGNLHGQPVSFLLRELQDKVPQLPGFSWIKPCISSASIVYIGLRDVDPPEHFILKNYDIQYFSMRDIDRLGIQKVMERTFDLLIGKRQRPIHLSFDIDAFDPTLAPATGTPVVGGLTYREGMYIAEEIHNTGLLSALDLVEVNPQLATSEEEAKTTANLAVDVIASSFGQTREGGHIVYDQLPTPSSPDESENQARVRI
# [6] = molecular target: T3, Proteasome subunit beta (Trypanosoma cruzi) (UniProt O96673); test: Trypanosoma cruzi proteasome chymotrypsin-like activity (TcProtChymo) assay.; also: in the data most compounds retested in dose-response had high values; assay type: functional; settings: 9.37 µM
# T3 sequence (whole entry): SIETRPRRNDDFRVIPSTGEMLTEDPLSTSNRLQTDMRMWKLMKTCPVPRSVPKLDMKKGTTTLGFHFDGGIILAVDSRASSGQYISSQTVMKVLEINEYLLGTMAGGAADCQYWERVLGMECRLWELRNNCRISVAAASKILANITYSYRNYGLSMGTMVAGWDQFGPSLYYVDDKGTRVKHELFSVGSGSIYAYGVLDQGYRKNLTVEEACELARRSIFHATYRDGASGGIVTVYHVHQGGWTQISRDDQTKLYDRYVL
# Homo sapiens = species on record: Homo sapiens; test: To identify inhibition of the IFN signalling (Jak-Stat) pathway via expression of an eGFP reporter gene under the control of an IFN-stimulated response element (ISRE) containing MxA promoter.; assay type: functional; settings: 30 µM
# [7] = molecular target: T4, Tyrosyl-tRNA synthetase, putative (Trypanosoma cruzi (strain CL Brener)) (UniProt Q4DSP6); test: Trypanosoma cruzi tyrosyl tRNA synthetase (TcYRS) _High Tyrosine SOP; assay type: functional; settings: 30 µM; also: in the data most compounds retested in dose-response had high values
# T4 sequence (whole entry): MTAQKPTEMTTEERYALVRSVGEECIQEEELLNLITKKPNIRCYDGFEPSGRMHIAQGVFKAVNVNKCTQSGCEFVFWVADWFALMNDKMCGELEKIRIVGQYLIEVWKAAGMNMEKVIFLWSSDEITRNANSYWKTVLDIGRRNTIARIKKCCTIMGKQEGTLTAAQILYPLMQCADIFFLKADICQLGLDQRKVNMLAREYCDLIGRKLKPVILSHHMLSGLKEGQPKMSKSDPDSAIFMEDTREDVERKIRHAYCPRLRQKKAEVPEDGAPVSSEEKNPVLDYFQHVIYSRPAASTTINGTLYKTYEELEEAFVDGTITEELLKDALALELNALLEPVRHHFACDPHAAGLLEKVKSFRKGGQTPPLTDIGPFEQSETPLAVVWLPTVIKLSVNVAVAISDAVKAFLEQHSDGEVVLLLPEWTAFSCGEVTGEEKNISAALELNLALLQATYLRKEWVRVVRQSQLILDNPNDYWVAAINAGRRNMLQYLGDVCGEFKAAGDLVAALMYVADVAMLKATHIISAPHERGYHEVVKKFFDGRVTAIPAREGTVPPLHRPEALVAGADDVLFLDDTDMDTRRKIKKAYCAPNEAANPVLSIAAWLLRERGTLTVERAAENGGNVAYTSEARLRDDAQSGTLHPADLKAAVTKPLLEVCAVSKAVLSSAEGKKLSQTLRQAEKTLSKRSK
# [8] = molecular target: T4, Tyrosyl-tRNA synthetase, putative (Trypanosoma cruzi (strain CL Brener)); test: Trypanosoma cruzi tyrosyl tRNA synthetase (TcYRS) SOP; assay type: functional; settings: 30 µM
# [9] = molecular target: Chromo domain-containing protein 1 (Saccharomyces cerevisiae (strain ATCC 204508 / S288c) (Baker's yeast)) (UniProt P32657); test: ScCHD-1 Enzyme Inhibition Assay; assay type: functional; settings: 30 µM; also: in the data most compounds retested in dose-response had high values
# Chain of Chromo domain-containing protein 1 (Saccharomyces cerevisiae (strain ATCC 204508 / S288c) (Baker's yeast)) (P32657 whole entry, the tested form may be a part): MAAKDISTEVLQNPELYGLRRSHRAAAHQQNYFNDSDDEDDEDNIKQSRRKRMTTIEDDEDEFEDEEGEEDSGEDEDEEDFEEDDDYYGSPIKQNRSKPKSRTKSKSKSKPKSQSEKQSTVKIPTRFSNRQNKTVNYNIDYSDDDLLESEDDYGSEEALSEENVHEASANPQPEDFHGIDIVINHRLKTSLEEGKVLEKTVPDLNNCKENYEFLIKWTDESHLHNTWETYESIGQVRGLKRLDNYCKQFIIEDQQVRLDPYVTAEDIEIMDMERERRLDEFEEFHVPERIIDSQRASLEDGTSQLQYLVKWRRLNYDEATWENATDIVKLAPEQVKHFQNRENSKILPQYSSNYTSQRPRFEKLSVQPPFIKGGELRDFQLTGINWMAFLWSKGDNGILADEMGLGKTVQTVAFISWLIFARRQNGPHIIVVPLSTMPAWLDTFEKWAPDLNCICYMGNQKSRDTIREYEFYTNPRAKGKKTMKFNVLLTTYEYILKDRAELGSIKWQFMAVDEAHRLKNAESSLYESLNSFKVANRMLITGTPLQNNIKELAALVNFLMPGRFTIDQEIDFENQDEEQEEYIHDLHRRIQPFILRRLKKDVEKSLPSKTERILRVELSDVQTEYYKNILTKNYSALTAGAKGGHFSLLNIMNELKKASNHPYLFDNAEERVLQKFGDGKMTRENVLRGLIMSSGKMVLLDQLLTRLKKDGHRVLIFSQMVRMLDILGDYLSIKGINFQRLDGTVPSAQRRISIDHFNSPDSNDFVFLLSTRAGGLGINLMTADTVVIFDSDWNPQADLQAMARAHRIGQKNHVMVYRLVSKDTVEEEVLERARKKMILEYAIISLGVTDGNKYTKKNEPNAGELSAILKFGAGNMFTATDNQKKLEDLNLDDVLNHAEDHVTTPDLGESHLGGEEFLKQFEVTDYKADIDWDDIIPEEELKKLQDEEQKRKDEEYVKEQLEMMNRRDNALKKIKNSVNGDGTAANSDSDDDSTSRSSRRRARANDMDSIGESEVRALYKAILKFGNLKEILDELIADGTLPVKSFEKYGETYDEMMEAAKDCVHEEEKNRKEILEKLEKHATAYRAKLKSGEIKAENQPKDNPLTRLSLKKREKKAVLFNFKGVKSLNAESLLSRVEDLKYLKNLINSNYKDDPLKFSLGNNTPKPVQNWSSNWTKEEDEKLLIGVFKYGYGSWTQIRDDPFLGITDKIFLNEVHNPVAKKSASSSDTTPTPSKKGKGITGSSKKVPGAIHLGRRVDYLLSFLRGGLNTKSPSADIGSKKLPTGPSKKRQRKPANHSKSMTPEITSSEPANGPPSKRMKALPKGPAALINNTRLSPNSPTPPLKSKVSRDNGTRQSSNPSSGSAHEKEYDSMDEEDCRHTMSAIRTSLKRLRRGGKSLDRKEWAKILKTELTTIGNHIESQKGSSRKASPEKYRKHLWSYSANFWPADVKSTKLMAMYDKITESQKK
# Chain of Protein translocase subunit SecA (Escherichia coli (strain K12)) (P10408 whole entry): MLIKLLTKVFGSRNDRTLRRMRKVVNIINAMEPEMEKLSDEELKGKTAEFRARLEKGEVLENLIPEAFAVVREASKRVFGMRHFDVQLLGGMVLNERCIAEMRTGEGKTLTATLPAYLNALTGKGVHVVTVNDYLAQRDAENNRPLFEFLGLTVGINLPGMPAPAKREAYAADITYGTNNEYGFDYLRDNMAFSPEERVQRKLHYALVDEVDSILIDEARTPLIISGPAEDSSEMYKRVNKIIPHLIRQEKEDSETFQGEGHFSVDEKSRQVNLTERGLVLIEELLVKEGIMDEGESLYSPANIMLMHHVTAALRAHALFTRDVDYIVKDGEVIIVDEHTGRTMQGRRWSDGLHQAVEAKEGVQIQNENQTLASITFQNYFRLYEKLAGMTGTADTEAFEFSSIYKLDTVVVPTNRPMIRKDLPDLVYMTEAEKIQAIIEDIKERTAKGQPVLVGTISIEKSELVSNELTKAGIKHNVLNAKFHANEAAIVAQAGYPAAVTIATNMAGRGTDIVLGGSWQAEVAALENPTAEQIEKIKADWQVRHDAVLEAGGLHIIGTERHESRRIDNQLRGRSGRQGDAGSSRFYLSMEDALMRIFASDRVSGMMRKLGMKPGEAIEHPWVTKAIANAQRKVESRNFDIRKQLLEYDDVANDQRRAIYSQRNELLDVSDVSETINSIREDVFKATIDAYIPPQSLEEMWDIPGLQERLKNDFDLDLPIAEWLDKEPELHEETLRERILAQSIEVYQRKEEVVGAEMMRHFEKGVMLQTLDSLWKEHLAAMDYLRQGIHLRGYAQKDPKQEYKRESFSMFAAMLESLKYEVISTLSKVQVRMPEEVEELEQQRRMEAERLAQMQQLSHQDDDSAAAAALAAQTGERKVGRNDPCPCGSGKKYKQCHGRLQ
Compound,Percent Effect [1] [%],Percent Effect [2] [%],Percent Effect [3] [%],Percent Effect [4] [%],Percent Effect (Trypanosoma cruzi) [%],Percent Effect [5] [%],Percent Effect [6] [%],Percent Effect (Homo sapiens) [%],Percent Effect [7] [%],Percent Effect [8] [%],Percent Effect [9] [%]
CSCCNC(=O)c1ccc(OC2CCN(CC(C)(C)C)CC2)c(Cl)c1,-3.94,8.11,-0.678,31.3,7.53,0.248,7.47,-3.54,2.15,8.64,-9.27
Cc1cccc(CC(=O)NCCCOC(C)C)c1,-0.872,18.2,0.619,-8.05,-3.75,0.712,9.8,27.8,9.71,19.5,-7.62
COc1c(CNC(c2ccc(F)cc2)C(C)(C)C)c(C)nn1C (stereo unspecified),-1.68,5.26,-4.48,2.41,-6.01,-7.28,4.84,30.8,0.49,-4.88,-5.33
CC(C)S(=O)(=O)NCC1CCCN(C(=O)c2ccc3c(c2)CCC3)C1 (stereo unspecified),-5.88,5.48,5.06,-5.74,0.588,-2.27,7.28,16.7,1.07,7.5,-5.72
CC(NC(=O)NCC1(N2CCCCC2)CCCCC1)c1nncn1C (stereo unspecified),-6.18,18.4,-2.65,0.417,1.03,0,-0.931,5.56,9.36,18.5,-6
CCOc1ccc(C2CC(=O)Nc3c2c(=O)nc2sccn32)cc1 (stereo unspecified),-6.79,17.3,-2.62,8.5,1.97,-6.51,9.06,7.35,4.23,7.69,-13.3
CCOc1ccc(-n2nnc(C(=O)O)c2-c2ccncc2)cc1,-0.35,13.2,1.31,-8.67,0.292,1.18,9.11,23.3,2.13,18.2,-5.18
Cn1ncc2c(=O)[nH]c(CN(Cc3cccc(F)c3)C3CC3)nc21,-4.78,15.6,1.73,-0.0963,8.05,3.92,16.1,-5.95,8.74,24.4,-7.35
CNC(=O)c1ccc(C(=O)N2CCCC(n3cc(C)cn3)C2)cn1 (stereo unspecified),-7.4,26,-0.148,5.41,9.18,3.56,12,26.2,9.71,26.8,-11.2
CC(C)Oc1ncnc2c1CCN(C(=O)c1cccn1C)CC2,-3.69,13.3,9.51,-7.87,-4.53,-3.03,11.2,9.21,2.13,8.97,-0.243
CC(C)c1nnc(NC(=O)NCc2ccnc(N(C)C)c2)s1,0.949,8.86,3.28,-0.716,-2.77,8.39,15.8,30.7,1.04,7.59,-17.6
O=S(=O)(c1ccccc1)N1CCN(CCn2ccnc2)CC1,-6.59,2.74,-6.09,-6.85,0.979,3.64,7.28,6.13,6.45,7.5,-3.52
Cc1nc(CN2CCCC2c2c(C)nn(C)c2Cl)no1 (stereo unspecified),-2.73,5.26,-8.02,-3,-2.33,-3.24,-9.22,-11.3,3.45,-1.24,6.8
CCCn1ncc(CN2C[C@@H]3CCCN3C[C@@H]2CCSC)c1C,0.712,9.46,3.26,-4.09,-5.93,-3.02,19.5,8.73,3.23,6.49,-15
Cc1nn(C(C)C)c(C)c1NC(=O)c1ccncc1,-2.46,16.4,-7.09,5.06,5.56,0.399,16.5,-7.45,10.4,11.1,-7.44
CNC(=O)c1cccc(C2CNCCN2C)c1 (stereo unspecified),1.64,14.9,4.3,-1.87,-2.96,7.19,12.2,-5.37,0,6.49,-5.34

# From ChEMBL document CHEMBL3988442, “University of Dundee, Small-Polar-MMV Screening Library” (2021)
